# Measured values from the supplement of paper PMC7595190.
# Counter-ions that a name gives are not always drawn. Values without a mark were called inactive.
# Columns and labels:
# Assay in all cases: CellTox Green cytotoxicity fluorescence relative to DMSO vehicle (fold of vehicle RFU); higher = more cell death (loss of membrane integrity), active = 2 or more
# [1] = tested on: CMK
# In short: (§1)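 Single compounds from the Selleckchem apoptosis library were applied at final 0.01, 0.1 and 1 µM (0.1% DMSO vehicle) to MV4-11, CMK and Kasumi-1 cells seeded at 4.0 × 10^4 cells per well with CellTox Green reagent. After incubation at 37 °C, 5% CO2, fluorescence was read at 24, 48 and 72 h. Cytotoxicity, meaning loss of membrane integrity, is shown as fold of the DMSO vehicle signal.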
# [2] = tested on: Kasumi-1
# In short: as §1
# [3] = tested on: MV4-11
# In short: as §1
Structure (SMILES),"CellTox Green cytotoxicity fluorescence ([1]; 0.01 µM, 24 h)","CellTox Green cytotoxicity fluorescence ([1]; 0.01 µM, 48 h)","CellTox Green cytotoxicity fluorescence ([1]; 0.01 µM, 72 h)","CellTox Green cytotoxicity fluorescence ([1]; 0.1 µM, 24 h)","CellTox Green cytotoxicity fluorescence ([1]; 0.1 µM, 48 h)","CellTox Green cytotoxicity fluorescence ([1]; 0.1 µM, 72 h)","CellTox Green cytotoxicity fluorescence ([1]; 1 µM, 24 h)","CellTox Green cytotoxicity fluorescence ([1]; 1 µM, 48 h)","CellTox Green cytotoxicity fluorescence ([1]; 1 µM, 72 h)","CellTox Green cytotoxicity fluorescence ([2]; 0.01 µM, 24 h)","CellTox Green cytotoxicity fluorescence ([2]; 0.01 µM, 48 h)","CellTox Green cytotoxicity fluorescence ([2]; 0.01 µM, 72 h)","CellTox Green cytotoxicity fluorescence ([2]; 0.1 µM, 24 h)","CellTox Green cytotoxicity fluorescence ([2]; 0.1 µM, 48 h)","CellTox Green cytotoxicity fluorescence ([2]; 0.1 µM, 72 h)","CellTox Green cytotoxicity fluorescence ([2]; 1 µM, 24 h)","CellTox Green cytotoxicity fluorescence ([2]; 1 µM, 48 h)","CellTox Green cytotoxicity fluorescence ([2]; 1 µM, 72 h)","CellTox Green cytotoxicity fluorescence ([3]; 0.01 µM, 24 h)","CellTox Green cytotoxicity fluorescence ([3]; 0.01 µM, 48 h)","CellTox Green cytotoxicity fluorescence ([3]; 0.01 µM, 72 h)","CellTox Green cytotoxicity fluorescence ([3]; 0.1 µM, 24 h)","CellTox Green cytotoxicity fluorescence ([3]; 0.1 µM, 48 h)","CellTox Green cytotoxicity fluorescence ([3]; 0.1 µM, 72 h)","CellTox Green cytotoxicity fluorescence ([3]; 1 µM, 24 h)","CellTox Green cytotoxicity fluorescence ([3]; 1 µM, 48 h)","CellTox Green cytotoxicity fluorescence ([3]; 1 µM, 72 h)"
CC(C)[C@H](CO)Nc1nc(Nc2cccc(Cl)c2)c2ncn(C(C)C)c2n1 [Purvalanol A],0.988,1,1,0.992,1,0.965,0.987,1.02,1.02,0.997,0.989,0.974,0.983,0.965,0.974,0.928,0.948,0.923,1.01,1.02,1.03,1.03,1.04,1.04,1,1.06,1.07
Nc1nc(F)nc2c1ncn2[C@@H]1O[C@H](CO)[C@@H](O)[C@@H]1O [Fludarabine],1,1,1,0.981,0.982,0.939,0.976,0.961,0.907,0.951,0.991,0.986,0.99,0.99,0.984,1.02,1.01,1.03,0.938,0.968,0.976,0.992,0.985,0.98,0.994,0.984,1.01
CC(C)c1ccccc1Cc1cc(C(=O)Nc2ccc(S(=O)(=O)c3ccccc3C(C)(C)C)cc2)c(O)c(O)c1O,0.947,0.942,0.932,0.932,0.922,0.947,0.924,1.51,1.6,0.977,0.911,0.915,0.951,0.94,0.932,0.94,0.909,0.919,0.952,0.952,0.957,0.956,0.944,0.945,0.933,1.16,1.84
Cc1nc(Nc2ncc(C(=O)Nc3c(C)cccc3Cl)s2)cc(N2CCN(CCO)CC2)n1 [Dasatinib Monohydrate],1.01,1.02,1.07,1.02,1.04,0.987,1,1.05,1.09,1.03,1.09,1.13,1.02,1.15,1.23,0.928,1.13,1.24,1,0.989,0.978,0.993,0.983,0.97,1.02,1.01,1.01
CCOC(=O)c1[nH]c2cc(Cl)ccc2c1C(C(=O)NC(C)(C)C)N(C=O)Cc1ccc(Cl)cc1 (stereo not given),0.996,0.985,1,0.958,0.958,0.962,0.96,0.971,0.87,1.06,1.01,1,0.989,0.982,1,0.977,0.971,0.97,0.983,0.965,0.957,0.989,0.983,0.985,0.954,0.993,1.02
CCCCC(C=O)NC(=O)C(CC(C)C)NC(=O)C(CC(C)C)NC(C)=O (stereo not given),0.991,0.967,0.962,0.984,0.984,1.01,2.35 (active),3.65 (active),2.82 (active),1.01,0.993,0.999,1.01,1,1,1.03,1.11,1.16,0.985,1.01,1.01,1.01,1.02,1.01,1.16,2.16 (active),2.42 (active)
COc1c/c(=C2\C=c3ccccc3=N2)[nH]/c1=C\c1[nH]c(C)cc1C [Obatoclax Mesylate],0.914,0.907,0.894,0.921,0.88,–,1.01,1,0.819,0.975,0.917,0.921,0.977,1.01,1.05,1.17,1.31,1.42,0.935,0.93,0.916,0.96,0.997,1.02,1.21,1.78,2.14 (active)
CC(C)c1cc2c(N3CCN(C4=NCC(C)(C)S4)CC3)ncnc2s1 [MI-3 (Menin-MLL Inhibitor)],0.943,0.954,0.984,0.923,0.941,0.923,–,–,–,0.955,0.967,0.974,0.987,1.01,0.966,–,–,–,0.931,0.933,0.927,0.883,0.889,0.876,0.961,0.951,0.95
CCCC[C@@H](C=O)NC(=O)[C@H](CC(C)C)NC(=O)OCc1ccccc1 [Calpeptin],1,0.98,0.961,0.992,1,1.02,0.994,1.01,1.01,0.957,0.968,0.962,0.965,0.93,0.913,1.01,1.02,1.03,0.979,0.988,0.986,1.01,1.02,1.01,1.01,1.01,0.999
CN(C)CC[C@H](CSc1ccccc1)Nc1ccc(S(=O)(=O)NC(=O)c2ccc(N3CCN(Cc4ccccc4-c4ccc(Cl)cc4)CC3)cc2)cc1[N+](=O)[O-],0.932,0.938,0.907,0.982,0.992,1.02,1.48,1.67,1.52,1.07,1.11,1.18,1.17,1.49,1.66,1.44,1.81,1.84,0.961,1.15,1.31,1.08,1.59,1.88,1.27,2.34 (active),2.59 (active)
COc1cc(C(=O)N2CCC(N3CCN(C)CC3)CC2)ccc1Nc1ncc2c(n1)N(C)c1ccccc1C(=O)N2C,0.941,0.923,0.891,0.97,0.967,0.941,1.16,1.89,1.71,1.05,1.01,1.01,0.99,0.983,1,1.03,1.33,1.61,1.02,1.01,1.02,1.02,1.03,1.08,1.02,1.29,1.62
